# The supplement of paper PMC11732987, “Enantioselective OTUD7B fragment discovery through chemoproteomics screening and high-throughput optimisation” (Communications Chemistry, 2025)
# Unmarked numbers belong to inactive results.
# How the values were obtained:
# Experiment in all cases: log2 ratio of Biotin-Ahx-Ub-VS probe labelling (fragment/DMSO); higher = less target engagement (more negative = stronger competition), active = hit call of the paper (q ≤ 0.05, log2 ratio ≤ -1)
# Settings in all cases: compound concentration: 200 uM; treatment time: 3 h
# [1] = biological target: T1, OTUD6B (UniProt Q8N6M0)
# T1 sequence (whole entry): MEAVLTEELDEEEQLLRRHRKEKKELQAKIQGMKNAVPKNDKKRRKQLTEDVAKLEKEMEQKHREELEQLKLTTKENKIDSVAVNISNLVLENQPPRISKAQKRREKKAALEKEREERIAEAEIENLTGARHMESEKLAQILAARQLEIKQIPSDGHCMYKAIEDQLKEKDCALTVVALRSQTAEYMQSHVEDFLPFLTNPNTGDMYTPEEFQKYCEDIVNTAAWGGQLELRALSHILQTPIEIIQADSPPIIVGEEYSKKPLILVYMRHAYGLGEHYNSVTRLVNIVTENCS
# Method in brief: (§1)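 Fragment (200 µM) or vehicle was incubated for 3 h with triplicate HEK293T lysate samples of 495 µg, which were then treated with Biotin-Ahx-Ub-VS at 0.5 µM final for 1 h. Labelled DUBs were enriched on NeutrAvidin, digested with LysC and trypsin, and analysed by diaPASEF LC-MS/MS. Values are average log2 fragment/vehicle ratios from an unpaired t-test on global-median-normalised Spectronaut label-free quantities, using proteins with ≥2 unique peptides.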
# [2] = biological target: T2, OTUD7B (UniProt Q6GQQ9)
# T2 sequence (whole entry): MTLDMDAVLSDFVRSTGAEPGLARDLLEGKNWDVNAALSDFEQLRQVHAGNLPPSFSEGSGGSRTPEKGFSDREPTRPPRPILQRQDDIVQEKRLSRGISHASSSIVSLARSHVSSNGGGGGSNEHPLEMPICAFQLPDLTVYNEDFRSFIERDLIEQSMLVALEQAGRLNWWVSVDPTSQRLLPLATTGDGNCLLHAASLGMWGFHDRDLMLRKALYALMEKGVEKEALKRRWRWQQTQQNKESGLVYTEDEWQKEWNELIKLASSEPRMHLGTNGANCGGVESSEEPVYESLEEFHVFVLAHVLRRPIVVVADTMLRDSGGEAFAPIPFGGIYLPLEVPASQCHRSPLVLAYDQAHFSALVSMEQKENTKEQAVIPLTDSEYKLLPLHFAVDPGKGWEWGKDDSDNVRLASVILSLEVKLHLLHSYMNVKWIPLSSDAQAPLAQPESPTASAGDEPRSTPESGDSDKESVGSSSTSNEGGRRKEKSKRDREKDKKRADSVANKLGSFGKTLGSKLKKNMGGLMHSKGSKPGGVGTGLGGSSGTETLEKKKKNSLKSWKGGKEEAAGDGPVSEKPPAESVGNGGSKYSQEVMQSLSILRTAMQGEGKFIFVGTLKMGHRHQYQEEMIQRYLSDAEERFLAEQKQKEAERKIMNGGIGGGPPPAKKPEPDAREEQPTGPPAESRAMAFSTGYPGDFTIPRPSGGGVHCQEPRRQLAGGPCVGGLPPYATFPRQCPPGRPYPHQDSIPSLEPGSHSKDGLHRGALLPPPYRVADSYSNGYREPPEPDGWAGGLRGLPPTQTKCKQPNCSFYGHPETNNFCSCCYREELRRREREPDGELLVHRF
# Method in brief: as §1
# [3] = biological target: PRPF8 (UniProt Q6P2Q9)
# Method in brief: as §1
# [4] = biological target: T3, PSMD7 (UniProt P51665)
# T3 sequence (whole entry): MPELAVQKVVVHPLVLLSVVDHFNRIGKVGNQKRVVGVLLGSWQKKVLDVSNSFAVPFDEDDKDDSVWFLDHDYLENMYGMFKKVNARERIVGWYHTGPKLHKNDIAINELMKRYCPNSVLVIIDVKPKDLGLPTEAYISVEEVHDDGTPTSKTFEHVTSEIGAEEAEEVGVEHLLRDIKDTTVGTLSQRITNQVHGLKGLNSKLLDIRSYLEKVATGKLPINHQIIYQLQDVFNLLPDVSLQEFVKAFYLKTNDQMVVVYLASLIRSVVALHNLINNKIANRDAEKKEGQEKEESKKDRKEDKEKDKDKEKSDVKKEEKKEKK
# Method in brief: as §1
# [5] = biological target: UCHL1 (UniProt P09936)
# Method in brief: as §1
# [6] = biological target: T4, UCHL3 (UniProt P15374)
# T4 sequence (whole entry): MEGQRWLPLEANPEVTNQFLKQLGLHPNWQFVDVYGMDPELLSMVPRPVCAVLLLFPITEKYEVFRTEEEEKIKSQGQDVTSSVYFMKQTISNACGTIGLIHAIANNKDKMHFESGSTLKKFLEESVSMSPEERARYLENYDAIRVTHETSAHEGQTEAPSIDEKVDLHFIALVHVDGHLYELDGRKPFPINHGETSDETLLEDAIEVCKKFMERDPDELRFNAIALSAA
# Method in brief: as §1
# [7] = biological target: T5, UCHL5 (UniProt Q9Y5K5)
# T5 sequence (whole entry): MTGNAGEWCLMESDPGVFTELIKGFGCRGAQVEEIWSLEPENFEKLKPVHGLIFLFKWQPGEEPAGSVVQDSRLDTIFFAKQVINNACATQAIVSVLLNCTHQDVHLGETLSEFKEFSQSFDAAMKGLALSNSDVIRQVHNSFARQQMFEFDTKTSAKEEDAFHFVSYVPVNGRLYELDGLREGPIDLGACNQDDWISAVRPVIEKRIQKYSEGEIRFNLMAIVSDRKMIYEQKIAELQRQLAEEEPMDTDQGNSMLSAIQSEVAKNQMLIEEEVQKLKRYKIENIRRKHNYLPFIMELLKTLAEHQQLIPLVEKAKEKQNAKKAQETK
# Method in brief: as §1
# [8] = biological target: USP10 (UniProt Q14694)
# Method in brief: as §1
# [9] = biological target: T6, USP15 (UniProt Q9Y4E8)
# T6 sequence (whole entry): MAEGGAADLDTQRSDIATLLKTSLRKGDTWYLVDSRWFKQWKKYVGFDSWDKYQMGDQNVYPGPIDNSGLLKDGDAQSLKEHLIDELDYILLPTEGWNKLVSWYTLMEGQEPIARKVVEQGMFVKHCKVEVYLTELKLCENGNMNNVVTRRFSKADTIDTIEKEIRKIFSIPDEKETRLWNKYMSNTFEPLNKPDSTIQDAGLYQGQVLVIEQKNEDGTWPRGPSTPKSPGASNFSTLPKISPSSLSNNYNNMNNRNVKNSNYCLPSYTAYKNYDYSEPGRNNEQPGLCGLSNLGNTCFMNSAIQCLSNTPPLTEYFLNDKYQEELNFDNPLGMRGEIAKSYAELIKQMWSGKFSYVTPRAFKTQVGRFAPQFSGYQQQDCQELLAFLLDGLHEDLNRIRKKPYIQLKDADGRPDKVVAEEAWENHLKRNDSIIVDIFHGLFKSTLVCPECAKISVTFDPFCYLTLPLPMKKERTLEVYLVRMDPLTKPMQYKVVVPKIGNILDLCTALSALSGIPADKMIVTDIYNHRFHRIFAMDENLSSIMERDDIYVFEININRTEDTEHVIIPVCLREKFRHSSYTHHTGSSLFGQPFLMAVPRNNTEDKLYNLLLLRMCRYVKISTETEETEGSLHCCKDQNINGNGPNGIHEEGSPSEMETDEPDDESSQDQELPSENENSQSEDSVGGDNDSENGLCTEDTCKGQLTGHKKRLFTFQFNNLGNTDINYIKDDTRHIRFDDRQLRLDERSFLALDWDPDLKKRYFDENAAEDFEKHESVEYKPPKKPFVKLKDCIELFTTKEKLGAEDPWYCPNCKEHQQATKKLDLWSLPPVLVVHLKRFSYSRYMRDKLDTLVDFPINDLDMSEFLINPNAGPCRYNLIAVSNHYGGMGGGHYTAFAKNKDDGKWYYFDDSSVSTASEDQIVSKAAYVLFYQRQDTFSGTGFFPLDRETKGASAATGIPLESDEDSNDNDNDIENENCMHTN
# Method in brief: as §1
# [10] = biological target: USP16 (UniProt Q9Y5T5)
# Method in brief: as §1
# Chain of USP10 (Q14694 whole entry): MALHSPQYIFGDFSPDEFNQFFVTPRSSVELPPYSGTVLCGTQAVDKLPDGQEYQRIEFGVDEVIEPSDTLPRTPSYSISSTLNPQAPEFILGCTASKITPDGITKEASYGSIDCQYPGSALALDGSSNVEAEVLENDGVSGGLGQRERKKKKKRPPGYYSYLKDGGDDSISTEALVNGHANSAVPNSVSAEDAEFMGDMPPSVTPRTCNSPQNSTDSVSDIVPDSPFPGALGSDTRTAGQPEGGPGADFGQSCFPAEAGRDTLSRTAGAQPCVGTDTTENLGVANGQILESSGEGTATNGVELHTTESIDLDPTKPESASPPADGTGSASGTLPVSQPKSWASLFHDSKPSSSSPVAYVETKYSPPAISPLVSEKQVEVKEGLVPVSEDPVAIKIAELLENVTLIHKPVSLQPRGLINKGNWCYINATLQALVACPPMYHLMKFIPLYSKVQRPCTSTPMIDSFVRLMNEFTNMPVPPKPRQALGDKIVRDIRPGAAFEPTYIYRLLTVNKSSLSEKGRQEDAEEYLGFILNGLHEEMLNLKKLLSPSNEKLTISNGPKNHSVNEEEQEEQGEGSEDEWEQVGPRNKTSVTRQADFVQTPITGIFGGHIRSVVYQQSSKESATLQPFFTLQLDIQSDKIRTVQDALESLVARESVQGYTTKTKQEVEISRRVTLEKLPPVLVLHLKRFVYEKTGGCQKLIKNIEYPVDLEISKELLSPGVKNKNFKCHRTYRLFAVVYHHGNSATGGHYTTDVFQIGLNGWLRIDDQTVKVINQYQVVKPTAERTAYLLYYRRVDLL
# Chain of USP16 (Q9Y5T5 whole entry, looked up): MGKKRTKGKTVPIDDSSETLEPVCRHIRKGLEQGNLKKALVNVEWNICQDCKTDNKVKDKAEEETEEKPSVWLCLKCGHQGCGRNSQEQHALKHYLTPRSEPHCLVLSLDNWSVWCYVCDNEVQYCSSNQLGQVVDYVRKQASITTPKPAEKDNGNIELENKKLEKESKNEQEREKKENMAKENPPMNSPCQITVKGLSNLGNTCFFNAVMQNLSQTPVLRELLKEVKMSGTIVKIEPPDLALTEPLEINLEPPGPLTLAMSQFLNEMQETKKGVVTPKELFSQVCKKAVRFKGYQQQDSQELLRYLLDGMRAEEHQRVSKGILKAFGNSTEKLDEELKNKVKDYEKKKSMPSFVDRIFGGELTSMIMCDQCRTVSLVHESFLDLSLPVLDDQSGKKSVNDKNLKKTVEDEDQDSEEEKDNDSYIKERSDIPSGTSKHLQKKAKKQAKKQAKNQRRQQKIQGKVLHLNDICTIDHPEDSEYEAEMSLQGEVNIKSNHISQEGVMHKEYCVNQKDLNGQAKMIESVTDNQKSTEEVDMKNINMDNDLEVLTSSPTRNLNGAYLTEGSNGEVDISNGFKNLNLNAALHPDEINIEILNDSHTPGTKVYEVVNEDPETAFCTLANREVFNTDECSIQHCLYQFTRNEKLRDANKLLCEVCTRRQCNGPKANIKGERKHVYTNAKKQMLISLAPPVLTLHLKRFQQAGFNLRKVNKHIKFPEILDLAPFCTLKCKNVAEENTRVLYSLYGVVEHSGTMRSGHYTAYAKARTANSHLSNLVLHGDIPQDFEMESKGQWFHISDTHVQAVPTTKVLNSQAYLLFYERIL
# Chain of UCHL1 (P09936 whole entry, looked up): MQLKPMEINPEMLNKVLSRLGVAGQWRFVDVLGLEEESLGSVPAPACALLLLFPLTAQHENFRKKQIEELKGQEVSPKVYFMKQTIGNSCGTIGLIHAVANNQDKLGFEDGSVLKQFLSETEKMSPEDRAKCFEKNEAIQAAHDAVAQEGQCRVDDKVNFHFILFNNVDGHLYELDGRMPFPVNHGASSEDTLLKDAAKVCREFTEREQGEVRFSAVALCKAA
compound,measurement,setting,value
O=C(CCl)Nc1ccc2c(c1)OC(F)(F)O2,log2 ratio of Biotin-Ahx-Ub-VS probe labelling,[1],-0.167
same,log2 ratio of Biotin-Ahx-Ub-VS probe labelling,[2],-0.873
same,log2 ratio of Biotin-Ahx-Ub-VS probe labelling,[3],0.00481
same,log2 ratio of Biotin-Ahx-Ub-VS probe labelling,[4],-0.159
same,log2 ratio of Biotin-Ahx-Ub-VS probe labelling,[5],-1.06 (active)
same,log2 ratio of Biotin-Ahx-Ub-VS probe labelling,[6],0.0771
same,log2 ratio of Biotin-Ahx-Ub-VS probe labelling,[7],-0.471
same,log2 ratio of Biotin-Ahx-Ub-VS probe labelling,[8],-0.126
same,log2 ratio of Biotin-Ahx-Ub-VS probe labelling,[9],-0.192
same,log2 ratio of Biotin-Ahx-Ub-VS probe labelling,[10],0.132
